Screens as filed in PubChem BioAssay.
A selection: hits, their analogues and other compounds. The true share with any hit is near 18%.
KAT2A inh – qHTS Assay for Inhibitors of GCN5L2. Histone acetyltransferase KAT2A (Homo sapiens), Q92830. GCN5L2 HAT assay, ThioGlo1 CoA-SH fluorescence. Potency, µM (doses to about 58.9 µM), usual class: inhibitors. 0.21% of 390,000 active. AID 504327, 2011
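Titration-based screen in which CoA formation is detected via maleimide probe ThioGlo1 (50uM) turning fluorescent on thiol reaction; substrates H3(1-25) 75uM and acetyl-CoA 70uM, GCN5L2 20nM, 20 min incubation at room temperature.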
PLK1 PBD inh – qHTS for Inhibitors of PLK1-PDB (polo-like kinase 1 - polo-box domain): Primary Screen. Serine/threonine-protein kinase PLK1 (Homo sapiens), P53350. Plk1 PBD binding of FITC phosphopeptide, fluorescence polarization. 2.8% of 360,000 active. AID 720504, 2013. Potency, µM, hits mostly inhibitors; note: series mostly up to about 57 µM; nearly all actives have a fitted effect of over 65% in size
VDR inhibitor – Inhibitors of the vitamin D receptor (VDR): qHTS. Vitamin D3 receptor (Homo sapiens), P11473. VDR-SRC2-3 peptide fluorescence polarization, 2 h. Potency, µM, actives largely listed as inhibitors. 0.93% of 400,000 active. AID 504847, 2011
Target sequence (P11473 whole entry, looked up): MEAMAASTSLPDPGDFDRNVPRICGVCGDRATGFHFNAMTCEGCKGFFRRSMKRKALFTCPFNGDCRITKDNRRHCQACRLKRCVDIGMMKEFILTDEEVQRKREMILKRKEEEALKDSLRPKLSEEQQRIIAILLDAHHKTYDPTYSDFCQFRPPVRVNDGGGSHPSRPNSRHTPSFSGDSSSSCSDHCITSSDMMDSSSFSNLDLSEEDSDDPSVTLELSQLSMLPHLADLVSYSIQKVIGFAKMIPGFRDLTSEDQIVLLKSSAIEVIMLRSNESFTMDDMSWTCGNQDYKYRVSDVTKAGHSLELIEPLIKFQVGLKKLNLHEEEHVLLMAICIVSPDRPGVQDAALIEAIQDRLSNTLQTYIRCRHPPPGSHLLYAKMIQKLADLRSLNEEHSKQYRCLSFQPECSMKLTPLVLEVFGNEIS
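Measured by FP: displacement of SRC2-3 coactivator peptide from VDR by library compounds, following a two-hour ambient incubation.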
DT40 TDP1 no CPT – qHTS for Inhibitors of human tyrosyl-DNA phosphodiesterase 1 (TDP1): qHTS in cells in absence of CPT; DT40 Tdp1-/- hTDP1 cells, no CPT, ATP luminescence, 48 h; Potency, µM (top dose mostly 46.2 µM), actives largely listed as inhibitors; 15% of 420,000 active; note: nearly all actives have a fitted effect of over 55% in size
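Cells were dispensed at 400 per well, compounds added by pin tool, plates incubated ≥48 hr at 37 °C, then CellTiter-Glo added for 30 min at room temperature before luminescence reading. Line: DT40 Tdp1-/- complemented with hTDP1; camptothecin omitted.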
TDP1 block – qHTS Assay for Inhibitors of Tyrosyl-DNA Phosphodiesterase (TDP1); Tyrosyl-DNA phosphodiesterase 1 (Homo sapiens), Q9NUW8; 0.28% of 350,000 active; recombinant TDP1, AlphaScreen DNA substrate cleavage; Potency, µM (top dose mostly 130 µM), hits mostly inhibitors; AID 485290, 2010; note: nearly all actives have a fitted effect of over 40% in size
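E. coli-derived human Tdp1, 1 nM final. Cpd preinc 15 min RT; substrate 15 nM final, 5 min RT; AS bead mix 10 ug/ml final, 10 min RT. Signal loss = tyrosine-FITC cleavage. No-enzyme wells = max signal.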
DT40 TDP1 CPT – qHTS for Inhibitors of human tyrosyl-DNA phosphodiesterase 1 (TDP1): qHTS in cells in presence of CPT | Potency, µM (titrated, usually from 46.2 µM), usual class: inhibitors | AID 686979, 2013 | chicken DT40 Tdp1-/-;hTDP1 cells + 20 nM CPT, ATP luminescence, 48 h | 12% of 420,000 active; note: nearly all actives have a fitted effect of over 55% in size
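Chicken DT40 Tdp1-/- cells complemented with human TDP1, 400 cells/well, exposed to compounds plus 20 nM camptothecin for at least 48 h at 37 C; viability read as ATP content by CellTiter-Glo luminescence.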
VDR inh confirm – qHTS for Inhibitors of the vitamin D receptor (VDR): Hit Validation in Primary Screen | shares compounds with VDR inhibitor | VDR-coactivator inhibition assay, qHTS confirmation | Potency, µM, usual class: inhibitors | 89% of 840 active | AID 602199, 2012
VDR FP fluor – qHTS for Inhibitors of the vitamin D receptor (VDR): Hit Validation using a Fluorescein Assay | shares compounds with VDR inhibitor | VDR-coactivator binding, fluorescein fluorescence polarization | AID 602200, 2012 | 48% of 840 active | Potency, µM (highest dose often 57.1 µM), usual class: inhibitors
VDR bla – qHTS for Inhibitors of the vitamin D receptor (VDR): Hit Validation using a Beta-Lactamase Assay; shares compounds with VDR inhibitor; VDR beta-lactamase reporter cells, FRET ratio; cells co-treated with VDR agonist LG190178; Potency, µM (top dose mostly 46.1 µM), actives largely listed as inhibitors; 23% of 840 active
VDR cytotox – qHTS for Inhibitors of the vitamin D receptor (VDR): Hit Validation using a Cytotoxicity Assay | shares compounds with VDR inhibitor | 18% of 840 active | AID 602204, 2012 | Potency, µM (titrated, usually from 48.3 µM), hits mostly cytotoxic | cytotoxicity counter-screen, cell viability, qHTS; note: nearly all actives have a fitted effect of over 75% in size
Each line names hits and unclear results; the compound was inactive in the other large screens (follow-up assays come after a bar, where shown). Calls come from the whole dose curve; as a rule, active = well fitted curve in the direction sought with a large enough effect; inconclusive = small, poorly fitted or top-dose-only effect, or another doubt; inactive = no such curve, though single readings can be large; an effect the other way counts as inactive or inconclusive.

CCOC(=O)C1CCCN(Cc2nc(CC3CC3)no2)C1 (stereo unspecified)	none (no result: TDP1 block)
CC1CN(C(=O)N2CCC(C(=O)NCc3ccco3)CC2)c2ccccc2O1 (stereo unspecified)	none (no result: PLK1 PBD inh)
COc1ccc(OCC(=O)N2CCCC(Nc3ccc(C)c(C)c3)C2)cc1 (stereo unspecified)	none (no result: KAT2A inh, VDR inhibitor, TDP1 block)
COC(=O)c1ccc(OCCOc2ccccc2)cc1	none
CC(C)CNC(=O)c1cn(C2CCN(Cc3nc4ccccc4s3)CC2)nn1	none (no result: KAT2A inh, PLK1 PBD inh, VDR inhibitor, TDP1 block)
Cc1cccc(CS(=O)(=O)c2ncc(Cl)c(C(=O)NCc3ccccc3)n2)c1	PLK1 PBD inh inconclusive, VDR inhibitor 16µM, DT40 TDP1 no CPT 2.6µM, DT40 TDP1 CPT 3.3µM | VDR inh confirm 4.7 | VDR FP fluor 7.9µM | VDR bla 15µM | VDR cytotox 23µM
O=[N+]([O-])c1ccc(C2Oc3ccccc3C3CC(c4ccccc4)=NN32)s1 (stereo unspecified)	none (no result: PLK1 PBD inh, VDR inhibitor, DT40 TDP1 no CPT, DT40 TDP1 CPT)
CCCOc1ccc(C2C(=O)N(C3CCC(C)CC3)CC(=O)N2CCC2=CCCCC2)cc1OC (stereo unspecified)	DT40 TDP1 CPT inconclusive (no result: PLK1 PBD inh)
COc1ccc(-n2c(C)nnc2SCc2nc(-c3ccc(OC)c(OC)c3)no2)cc1	none (no result: PLK1 PBD inh)
O=S(=O)(Nc1cc2nc3ccccc3nc2n1Cc1ccccc1)c1ccc(Cl)cc1	KAT2A inh inconclusive, PLK1 PBD inh inconclusive, VDR inhibitor 40µM, DT40 TDP1 no CPT 23µM, DT40 TDP1 CPT inconclusive | VDR inh confirm 30 | VDR FP fluor inactive | VDR bla inconclusive | VDR cytotox inconclusive
CCOc1ccc(/C=C/C(=O)c2cc(Br)ccc(=O)c2O)cc1	PLK1 PBD inh inconclusive, VDR inhibitor 50µM, DT40 TDP1 no CPT 3.7µM, DT40 TDP1 CPT 4.6µM | VDR inh confirm 13 | VDR FP fluor inactive | VDR bla inactive | VDR cytotox inactive
Cc1cccc(CS(=O)(=O)c2ncc(Cl)c(C(=O)Nc3c(C)cccc3C)n2)c1	PLK1 PBD inh 19µM, VDR inhibitor 22µM, DT40 TDP1 no CPT 4.1µM, DT40 TDP1 CPT 3.7µM | VDR inh confirm 6.7 | VDR FP fluor inconclusive | VDR bla 15µM | VDR cytotox inconclusive
Cc1nnc(Sc2cc(NCCO)c([N+](=O)[O-])c3nonc23)s1	PLK1 PBD inh 2.4µM, VDR inhibitor 22µM, DT40 TDP1 no CPT 2.3µM, DT40 TDP1 CPT 3.3µM | VDR inh confirm 4.2 | VDR FP fluor inconclusive | VDR bla inconclusive | VDR cytotox inconclusive
O=C(CCSCc1cccc(Cl)c1)NCCc1ccccc1	none
CN1Cc2cc(C(=O)c3ccccc3O)cnc2NC1=O	VDR inhibitor inconclusive, DT40 TDP1 no CPT inconclusive, DT40 TDP1 CPT inconclusive
CC(=O)N1N=C(c2cccc(NS(=O)(=O)c3ccc(C)cc3)c2)CC1c1ccco1 (stereo unspecified)	DT40 TDP1 no CPT inconclusive, DT40 TDP1 CPT inconclusive
Cc1cccc(/C=C/C(=O)c2cc(Br)ccc(=O)c2O)c1	KAT2A inh inconclusive, PLK1 PBD inh 21µM, VDR inhibitor 16µM, DT40 TDP1 no CPT 3.3µM, DT40 TDP1 CPT 3.3µM | VDR inh confirm 3.8 | VDR FP fluor inactive | VDR bla inconclusive | VDR cytotox inconclusive
O=C(CNc1ccccc1OC(F)F)N1CCc2ccccc21	KAT2A inh inconclusive
Cc1nnc(Sc2cc(NCCCO)c([N+](=O)[O-])c3nonc23)s1	PLK1 PBD inh 5.3µM, VDR inhibitor 45µM, DT40 TDP1 no CPT 2.1µM, DT40 TDP1 CPT 1.5µM | VDR inh confirm 13 | VDR FP fluor 11µM | VDR bla inconclusive | VDR cytotox inconclusive
CCOC(=O)CSC1=NC(=O)/C(=C\c2ccc(OC(C)=O)cc2)S1	PLK1 PBD inh 2.1µM, VDR inhibitor 20µM, DT40 TDP1 no CPT 2.9µM, DT40 TDP1 CPT 2.6µM | VDR inh confirm 13 | VDR FP fluor inconclusive | VDR bla inconclusive | VDR cytotox inconclusive
O=C(NC1CCCc2c1cnn2-c1cc(F)cc(F)c1)c1ccncc1 (stereo unspecified)	none
CC(C)(C)c1ccc(-n2nc(C#N)c(Cl)cc2=O)cc1	PLK1 PBD inh inconclusive, VDR inhibitor inconclusive, DT40 TDP1 no CPT 2.9µM, DT40 TDP1 CPT 3.7µM | VDR inh confirm 7.9 | VDR FP fluor 8.9µM | VDR bla 2.6µM | VDR cytotox inconclusive
O=C(NCc1ccccc1)C1CCN(S(=O)(=O)c2cc([N+](=O)[O-])ccc2Cl)CC1	DT40 TDP1 CPT inconclusive
CC(C)CC(=O)/C(=C\c1ccc(Cl)cc1Cl)n1cncn1	PLK1 PBD inh inconclusive, VDR inhibitor 4µM, DT40 TDP1 no CPT 1.8µM, DT40 TDP1 CPT 2.9µM | VDR inh confirm 3.8 | VDR FP fluor inconclusive | VDR bla 16µM | VDR cytotox 15µM
O=C(O)c1cccc(-n2c(/C=C/c3cccc([N+](=O)[O-])c3)nc3ccccc3c2=O)c1	none (no result: TDP1 block)
O=C(O)CSc1cc(NS(=O)(=O)c2ccc(Br)cc2)c2ccccc2c1O	PLK1 PBD inh 4.7µM, VDR inhibitor 16µM, DT40 TDP1 no CPT 5.2µM, DT40 TDP1 CPT 2.9µM (no result: TDP1 block) | VDR inh confirm 4.2 | VDR FP fluor 18µM | VDR bla inactive | VDR cytotox inconclusive
CCCc1nnc(NC(=O)c2nc(S(=O)(=O)Cc3cccc(C)c3)ncc2Cl)s1	VDR inhibitor 14µM, DT40 TDP1 no CPT inconclusive, DT40 TDP1 CPT inconclusive | VDR inh confirm 6 | VDR FP fluor inconclusive | VDR bla 12µM | VDR cytotox 16µM
